High-throughput results: PubChem, NMMLSC
RGS8-Gao = regulators of human RGS8-Galphao interaction; response (percent of control binding), % at 10 µM; multiplexed bead flow cytometry, RGS8-Galphao binding; actives lie on both sides; actives 0.34% (n = 220,000); P09471; in the data active means response below about 60% or above about 140%; inactive means in between;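 further: Galphao activated as the GDP aluminium fluoride complex binding bead-coupled RGS8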
Target sequence (P09471 whole entry, looked up): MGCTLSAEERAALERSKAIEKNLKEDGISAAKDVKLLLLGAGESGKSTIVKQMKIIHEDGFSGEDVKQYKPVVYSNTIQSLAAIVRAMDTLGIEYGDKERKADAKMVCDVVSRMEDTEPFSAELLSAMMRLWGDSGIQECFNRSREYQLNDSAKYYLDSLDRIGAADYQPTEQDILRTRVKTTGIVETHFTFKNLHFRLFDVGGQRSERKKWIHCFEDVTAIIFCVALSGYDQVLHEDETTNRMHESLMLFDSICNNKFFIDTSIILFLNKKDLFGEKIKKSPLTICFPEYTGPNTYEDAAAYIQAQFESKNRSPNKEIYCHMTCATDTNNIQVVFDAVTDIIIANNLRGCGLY
RGS16-Gao HTS = modulates binding between human RGS16 and Galphao. actives 0.38% (n = 220,000). bead-based flow cytometry RGS16-Galphao binding, fluorescence; actives lie on both sides. binding response (% of control), % at 10 µM. O15492+P09471;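 further: Galphao activated by GDP with aluminum fluoride before binding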
RGS4-Gao reg = modulates binding of RGS4 to human Galphao; Multiplexed bead flow cytometry; actives lie on both sides; binding response (% of control), % at 10 µM; actives 0.33% (n = 220,000); AID 1415; in the data active means binding response below about 49% or above about 150%; inactive means in between;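 further: fluorescent Galphao activated with aluminum fluoride binding bead-coupled RGS4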
Avidin bead fluor = compound fluoresces at 488/530 nm on avidin beads | compound fluorescence 488/530 nm, flow cytometry; hits give high values | actives 0.38% (n = 220,000) | fluorescence (KMESF) at 10 µM; in the data active means fluorescence above about 47
GSH fluor = compound fluoresces at 488/530 nm on GSH beads. GSH beads flow cytometry, compound fluorescence 488/530 nm; hits give high values. actives 0.25% (n = 190,000). fluorescence (KMESF) at 10 µM; in the data active means fluorescence above about 89;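 further: glutathione beads carrying GST-tagged Bcl family fusion proteins plus one bare bead set; values are compound well signal with DMSO vehicle wells as background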
RGS7-Gao = regulators of human RGS7-Galphao interaction; AID 1439; binding response (% of control), % at 10 µM; Multiplexed bead flow cytometry, RGS7-Galphao binding; actives lie on both sides; actives 0.35% (n = 220,000); in the data active means binding response below about 49% or above about 150%; inconclusive means no clear call, values can overlap the other calls; inactive means in between;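 further: fluorescent Galphao held in activated GDP-AlF4 state binding bead-coupled RGS7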
RGS-Gao = RGS4-Galphao interaction regulator (human). shares compounds with RGS16-Gao HTS. multiplexed bead flow cytometry, RGS–Galpha-o binding. RGS4–Galpha-o binding response, % at 10 µM. actives 99% (n = 1,600). AID 1504;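 further: fluorescently labeled Galpha-o bound to GDP with aluminium fluoride binding biotinylated RGS beads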
Target sequence (P09471 whole entry, looked up): as above
Target sequence (P49798 whole entry, looked up): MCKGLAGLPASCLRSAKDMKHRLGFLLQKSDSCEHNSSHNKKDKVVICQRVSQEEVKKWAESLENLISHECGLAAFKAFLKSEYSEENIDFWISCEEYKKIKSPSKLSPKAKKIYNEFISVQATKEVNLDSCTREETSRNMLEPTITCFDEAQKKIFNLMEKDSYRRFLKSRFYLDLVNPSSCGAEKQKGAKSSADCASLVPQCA
Avidin counter = interferes with biotinylated probe binding to avidin beads; streptavidin beads, fluorescein-biotin binding, flow cytometry; 1,700 tested, under 10 active; inhibition, % at 10 µM; shares compounds with RGS16-Gao HTS;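 active means inhibition above 50%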;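 further: median green fluorescence of gated singlet beads compared with DMSO control wells; 0% = DMSO wells and 100% = complete loss of bead fluorescence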
RGS8-Gao confirm = RGS8-Galphao interaction regulation, single point confirmation; actives 3% (n = 1,700); shares compounds with RGS16-Gao HTS; bead-based flow cytometry RGS8-Galphao binding, fluorescence; actives lie on both sides; binding response (% of control), % at 10 µM; in the data active means binding response below about 72% or above about 130%; inactive means in between;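 further: Galphao activated as GDP AlF4 complex before binding bead RGS8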
RGS7-Gao confirm = RGS7-Galphao interaction regulation, single point confirmation | actives 7.8% (n = 1,700) | response (percent of control binding), % at 10 µM | bead-based flow cytometry RGS7-Galphao binding; actives lie on both sides | shares compounds with RGS16-Gao HTS; in the data active means response below about 75% or above about 130%; inactive means in between;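 further: fluorescent Galphao activated with GDP and aluminum fluoride binding bead-coupled RGS7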
RGS16-Gao single = RGS16-Galphao interaction regulation, single point confirmation | shares compounds with RGS16-Gao HTS | bead-based flow cytometry, RGS16-Galphao binding; actives lie on both sides | AID 1838 | response (% of control binding), % at 10 µM | actives 4% (n = 1,700); in the data active means response below about 74% or above about 130%; inactive means in between;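 further: Galphao activated as the GDP aluminium fluoride complex binding bead-coupled RGS16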
RGS4-Gao confirm = RGS4-Galphao interaction regulation, single point confirmation; actives 4% (n = 1,700); shares compounds with RGS16-Gao HTS; binding response (% of control), % at 10 µM; AID 1840; RGS4-Galphao binding, multiplexed bead flow cytometry; actives lie on both sides; in the data active means binding response below about 74% or above about 130%; inactive means in between
RGS19-Gao conf = RGS19-Galphao interaction regulation, single point confirmation. shares compounds with RGS16-Gao HTS. bead-based flow cytometry RGS19-Galphao binding; actives lie on both sides. response (percent of control binding), % at 10 µM. actives 5% (n = 1,700); in the data active means response below about 50% or above about 160%; inactive means in between;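 further: 100% = no compound control and 0% = blank background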
Starred values were filed as active, the others as inactive; i = inactive; ? = inconclusive; . = no result shown; [ ] = remark or other dose. A selection: hits, their analogues and other compounds. The true share with any hit is near 1.2%. Unless noted, how the calls were made is not given here.

SMILES	RGS8-Gao	RGS16-Gao HTS	RGS4-Gao reg	Avidin bead fluor	GSH fluor	RGS7-Gao	Avidin counter	RGS8-Gao confirm	RGS7-Gao confirm	RGS16-Gao single	RGS4-Gao confirm	RGS19-Gao conf	others
O=c1c2ccccc2nnn1CSc1nc2ccccc2[nH]1	98	92	101	9	12	100	.	.	.	.	.	.
CC(=O)C12C3C4C(C5C1C3C5(Br)C41OCCO1)C21OCCO1 (stereo unspecified)	86	22*	93	7	8	90	-2	112	117	112	113	99	RGS-Gao=93*
O=C(NCCc1ccccc1)c1ccc(NCC2CCCO2)c([N+](=O)[O-])c1 (stereo unspecified)	99	100	103	10	16	99	.	.	.	.	.	.
COc1ccc(NC(=O)Cn2nnc(-c3ccc(CN4CCOCC4)cc3)n2)c(OC)c1	145*[activator]	170	149	6	13	129	-4	105	106	106	105	98	RGS-Gao=149*
O=C(CN1CCC(n2nnc3cc(F)ccc32)CC1)Nc1ccc2c(c1)CCC2	.	.	.	.	21	.	2	100	100	99	100	92
Cc1nn(C)c(C(=O)N/N=C/c2ccc(Br)cc2)c1Cl	58*	41	46*	6	10	40*	2	100	104	101	101	100
Cc1ccc(S(=O)(=O)N2CCN(C(=O)c3cccc(F)c3)CC2)cc1	94	107	125	172*	27	264*[activator]	1	98	92	93	94	93	RGS-Gao=125*
CC(CNCC1CCCO1)COc1cccc2ccccc12 (stereo unspecified)	176*[activator]	i	117	3	30	127	3	103	99	107	101	112	RGS-Gao=117*
Cc1cc(C)nc(/N=C2\NC(=O)CC3C(=O)NCCN23)n1 (stereo unspecified)	13*	10*	21*	4	24	12*	0	105	95	101	102	79
CN=c1scc(-c2cccs2)n1/N=C/c1ccc(O)c(O)c1O	87	83	90	4	12	93	.	.	.	.	.	.
CC(C)C(=O)NC(NC1CCS(=O)(=O)C1)C(Cl)(Cl)Cl (stereo unspecified)	110	107	100	14	21	113	.	.	.	.	.	.
CCCCNC1CCS(=O)(=O)C1 (stereo unspecified)	.	.	.	.	46	.	0	98	96	101	98	101
COc1ccc(CCNC(=O)c2ccc(-c3ccc([N+](=O)[O-])cc3)o2)cc1OC	99	104	98	10	11	96	.	.	.	.	.	.
Cc1ccc(NC(=O)CC2C(=O)N(Cc3ccccc3)C(=S)N2NC(=O)c2ccccc2)c(C)c1 (stereo unspecified)	101	104	102	12	21	98	.	.	.	.	.	.
CCOc1ccc(NC(=O)CC)cc1	105	107	106	10	21	?	.	.	.	.	.	.
CC(=O)c1ccc(NS(=O)(=O)c2ccc(N)cc2)cc1	93	69	93	15	12	95	.	.	.	.	.	.
CC(NS(=O)(=O)c1ccc(Cl)cc1)C(=O)NCCC1=CCCCC1 (stereo unspecified)	101	104	98	9	13	103	.	.	.	.	.	.
CCOC(=O)c1ccc[n+](C(C)C(=O)c2ccc(-c3ccccc3)cc2)c1 (stereo unspecified)	99	101	98	3	10	99	.	.	.	.	.	.
COc1ccc(NS(=O)(=O)c2ccc3c(c2)NC(=O)CO3)cc1	103	102	104	10	13	104	.	.	.	.	.	.
NC(=O)CCC(NS(=O)(=O)c1ccc(Cl)cc1)C(=O)NCc1ccc(Cl)cc1 (stereo unspecified)	70	6.5*	90	6	6	85	0	111	112	114	109	133	RGS-Gao=90*
CCn1c(SCC(=O)Nc2nc3ccc(C)cc3s2)nc2c(c1=O)SC(C)C2 (stereo unspecified)	101	109	112	117*	24	158*[activator]	.	.	.	.	.	.	RGS-Gao=112*
C/C(=N\NC(=O)c1nn(C)c(C)c1Br)c1cccc(NC(=O)c2ccc(F)cc2)c1	140	253*[activator]	114	5	6	112	1	101	104	101	102	93	RGS-Gao=114*
O=S(=O)(c1cccc(C(F)(F)F)c1)N1CCN(C(=S)NC2CC2)CC1	98	86	95	11	10	98	.	.	.	.	.	.
O=C(O)c1cc(S(=O)(=O)N2CCOCC2)ccc1N1CCCCC1	98	98	97	9	21	100	.	.	.	.	.	.
COCCCNC(=O)c1ccccc1Oc1ccccc1	100	100	97	7	15	97	.	.	.	.	.	.
SMILES	RGS8-Gao	RGS16-Gao HTS	RGS4-Gao reg	Avidin bead fluor	GSH fluor	RGS7-Gao	Avidin counter	RGS8-Gao confirm	RGS7-Gao confirm	RGS16-Gao single	RGS4-Gao confirm	RGS19-Gao conf	others
Cc1ccc(SCCNC(=O)/C=C/c2ccc([N+](=O)[O-])cc2)cc1	135	280*[activator]	113	17	9	112	-1	100	103	102	102	95	RGS-Gao=113*
S=C(NCCCN1CCOCC1)Nc1ccc(Nc2ccccc2)cc1	96	97	99	7	13	103	.	.	.	.	.	.
CCn1c(=O)n(CC(=O)NC2CCCC(C)C2C)c(=O)c2ccccc21 (stereo unspecified)	115	178	119	99*	38	198*[activator]	.	.	.	.	.	.	RGS-Gao=119*
COc1ccc(OCC(=O)Nc2c3c(nn2C(C)(C)C)CSC3)cc1	98	100	100	7	14	102	.	.	.	.	.	.
CCOC(=O)C(c1ccccc1)C(Nc1ccccc1)c1ccccn1 (stereo unspecified)	95	91	93	6	.	?	.	.	.	.	.	.
Cc1ccc(S(=O)(=O)Nc2ccccc2/C=N/c2nc3ccccc3n2C)cc1	102	102	100	5	9	.	0	98	100	99	95	105
NC(=NC1CCCCC1)c1ccc(Cl)cc1	90	101	117	42	14	195*[activator]	2	103	97	102	101	118	RGS-Gao=117*
O=C(Nc1nnc(-c2ccccc2Cl)o1)c1cc2cc([N+](=O)[O-])ccc2s1	83	17*	94	8	5	92	.	.	.	.	.	.	RGS-Gao=94*
